# ssDAF-12 act: S. stercoralis DAF-12 activation, primary screen. AID 652126. actives 1% (n = 370,000). HEK293 ssDAF-12/GRIP1 lit1-tk-luc reporter, luminescence; % of 3 µM dafachronic acid response. activation, % at 6.8 µM;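 active = activation above the mean over all tested compounds plus 3 SD, cut at about 0.9% in these data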;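 also: 0% = DMSO-only wells and 100% = 3 µM delta7-dafachronic acid wells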
# APP 5'UTR act: APP 5'UTR luciferase reporter activation; SH-SY5Y APP 5'UTR luciferase reporter, luminescence; zero percent = DMSO vehicle wells; activation, % at 2 µM; actives 1% (n = 190,000); AID 1276;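 active = activation above a set limit, based on mean plus 3 SD of controls, cut at about 140% in these data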
# NF-kB expr up: raises NF-kB expression in human neuronal cells; actives 1.6% (n = 190,000); NF-kB reporter expression; stronger effect = higher value; AID 1239; fold change at 12.5 µM; in the data active = fold change above about 3.3
# hcDAF12 agonist: activators of H. contortus DAF-12 nuclear receptor; AID 652067; HEK293 hcDAF-12 lit1-tk-luc reporter, luminescence; 0% DMSO, 100% Δ7-dafachronic acid; actives 1.4% (n = 370,000); activation, % at 6.8 µM;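 active = activation above the mean of all tested compounds plus 3 SD, cut at about 5.5% in these data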;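 also: 100% = response to 3 µM Δ7-dafachronic acid high control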
# hgDAF-12 ag: hgDAF-12 agonism, primary luciferase screen. HEK293 GAL4-hgDAF12 UAS-luciferase reporter, agonist luminescence; normalized to butyrate control. activation, % at 6.8 µM. actives 1.8% (n = 370,000). AID 687014;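 active = activation above a cutoff set at the mean of all screened compounds plus 3 SD, cut at about 10% in these data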;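 also: 0% = DMSO wells and 100% = sodium butyrate wells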
# Starred values were filed as active, the others as inactive; . = no result given. Hits are enriched below; roughly 3.4% of the tested compounds scored in any of these assays.
SMILES,ssDAF-12 act,APP 5'UTR act,NF-kB expr up,hcDAF12 agonist,hgDAF-12 ag
c1ccc(-c2csc3ncn4nnnc4c23)cc1,1.0*,13.9,1.04,-1.4,1.3
CC1(C)Cc2nc3sc4c(SCC(=O)NCc5ccccc5)ncnc4c3cc2CO1,-0.4,-66.8,3.85*,2.1,8.4
Cc1cccc(NCc2nc3ccccc3n2Cc2ccccc2)c1,-1.6,19.2,1.48,1.3,1.4
CC(=O)c1ccc(Nc2cc(C)nc3c(C)cccc23)cc1,-0.8,-87.2,1.93,3.2,11.2*
C#CCNC(=O)C[C@@H]1C(=O)N(CCc2ccc(Cl)cc2)/C2=C/CCCCC[C@@]21C(=O)OCC,-1.1,.,.,-2.1,1.1
O=C(NC1CCCCN(Cc2ccc(Cl)cc2)C1=O)c1ccc(F)cc1 (stereo not drawn),-1.5,.,.,-2.0,-0.4
CC(C)Cn1c(=O)cc(N2CCN(c3cccc(C(F)(F)F)c3)CC2)[nH]c1=O,-0.2,.,.,-0.1,3.9
CC(COc1ccc(Br)cc1)CN1CCC(C(O)(c2ccccc2)c2ccccc2)CC1 (stereo not drawn),-1.4,.,.,-1.3,-0.1
Cc1ccc(-c2nc(C3CCCN(S(=O)(=O)c4ccc(C)c(C)c4)C3)no2)cc1 (stereo not drawn),1.0*,.,.,0.9,7.1
O=C(Oc1cccc2c(O)cccc12)c1ccccc1Cl,-0.4,.,.,0.2,-0.4
CCCCc1cc(=O)oc2c(CN(C)C)c(O)c(Cl)cc12,1.3*,8.9,1.06,-0.9,-1.5
O=C(NCC(c1ccccc1)c1ccccc1)[C@H](Cc1c[nH]c2ccccc12)NC1(C(=O)NC2CCCCC2)CCN(Cc2ccccc2)CC1,-0.9,.,.,-3.2,-2.1
CC(=O)Nc1cc2c(cc1Br)-c1ccccc1C2,-0.3,.,.,6.2*,10.6*
O=C(N/N=C/c1cccc(O)c1)c1ccc(COc2ccc3c(c2)CCC3)o1,-0.3,13.3,1,0.6,8.3
CCOC(=O)CC[C@@]1(C(=O)OCC)C[C@@H](CC(=O)NCc2cccc3ccccc23)C(=O)N2CCCC=C21,-1.1,.,.,1.6,0.9
C=C1CCC2C(C)(C)CCC[C@]2(C)[C@H]1CC1=C(O)C(=O)C(CO)=CC1=O (stereo partly drawn),-1.4,.,.,-6.3,-13.7
Cc1sc(NC(=O)c2ccc(F)cc2)c(CN2CCCCCC2)c1C,0.4,46.2,1.35,4.5,10.8*
CN(C)c1ccc(/C=N/NC(=O)c2sccc2-n2cccc2)cc1,-0.9,10.2,1.23,1.8,10.8*
O=C(OCCCN1CCC2(CCC(c3ccccc3)CC2)C1=O)c1ccccc1 (stereo not drawn),-1.3,.,.,-0.8,3.7
O=C(CNS(=O)(=O)c1cccc2ccccc12)N1CCN(c2ncccn2)CC1,-1.0,.,.,-2.4,-0.2
CC(=O)Nc1ccc(S(=O)(=O)Nc2nc3ccccc3nc2N2CCCCCC2)cc1,-0.8,-0.1,1.11,0.3,-1.9
Cc1cc2cc(OCC(=O)O)ccc2n1C,-1.1,9.1,1.07,-1.3,-0.7
O=C(C1CCCN(S(=O)(=O)c2cccc3ccccc23)C1)N1CCN(Cc2ccccc2)CC1 (stereo not drawn),-1.7,.,.,-0.8,0.2
CCOC(=O)[C@@H](NC(=O)[C@@H]1CC=C[C@@H]2CCN(Cc3ccc(Cl)cc3)C(=O)[C@@H]21)C(C)C,-1.9,.,.,-0.4,-0.7
CC(=O)C1=C(C)NC(SCC(=O)c2ccc(Cl)cc2)=C(C#N)C1CC(C)C (stereo not drawn),-1.2,0.9,1.16,-1.9,-0.1
SMILES,ssDAF-12 act,APP 5'UTR act,NF-kB expr up,hcDAF12 agonist,hgDAF-12 ag
COc1ccc(/C=N/Nc2ccccn2)cc1OC,-1.9,.,.,0.5,2.6
O=c1c(-c2cnn(-c3ccccc3)c2)coc2cc(O)ccc12,.,140.0*,3.69*,.,.
CCCCOc1ccc(C(=O)NC2CCCCN(Cc3cccc(Cl)c3)C2=O)cc1 (stereo not drawn),-1.9,.,.,-3.4,-3.0
COC(=O)c1ccc2nc(-c3ccc(C)cc3)c(CC3CCCCC3)n2c1,1.8*,.,.,4.5,5.8
Cc1ccc2c(c1C)NC(=O)C21N2CCCC2C(C(=O)c2ccc3ccccc3c2)C12C(=O)Nc1ccccc12 (stereo not drawn),1.1*,.,.,3.1,1.5
CCOC(=O)[C@@]12CN(C(=O)OC(C)(C)C)CC=C1N(Cc1ccc(OC)cc1)C(=O)[C@H]2CC(=O)N1CCN(C(=O)C2CC2)CC1,0.2,.,.,0.2,-1.5
Cc1ccc(Cn2cc(CN3CC=CS3(=O)=O)nn2)cc1,-0.7,.,.,-0.6,6.2
O=C(Nc1ccc2c(c1)nc1n2CCSC1)c1ccccc1,0.0,119.8,3.33*,2.3,11.6*
Cc1n[nH]c(=O)c2c(NC(=O)CSc3nn(-c4ccccc4)c(=S)s3)oc(C)c12,1.1*,.,.,2.7,-1.4
CN(C)C(=S)Nc1nc2ccccc2s1,-1.9,63.4,9.1*,-0.6,6.4
O=C(/C(=C/c1ccc(Cl)cc1)c1nc2ccccc2[nH]1)c1cccs1,.,38.8,0.57,.,.
N/C(=N\OC(=O)c1ccc(Br)cc1)c1cccc([N+](=O)[O-])c1,0.0,.,.,-0.2,3.6
CN1CCN(C(=O)CCc2nc3ccccc3c(=O)[nH]2)CC1,-0.3,9.5,1.18,6.0*,0.2
O=C(c1cc2ccccc2o1)N(Cc1ccco1)Cc1cccs1,-0.5,.,.,0.0,1.1
C=CC(=O)NC(NC(=O)C=C)c1ccc(Br)cc1,-0.2,-0.6,3.33*,2.7,1.3
Cc1cccc(C(=O)O/N=C(\N)c2ccc(Br)cc2)c1,-0.5,30.6,4.03*,6.1*,7.7
COC(CNC(=O)c1ccc2nc3ccccc3c(=O)n2c1)OC,-0.9,.,.,5.7*,3.8
CCC[C@@H](/C=C/C(=O)OC(C)(C)C)Sc1ccc(OC)cc1,-0.9,.,.,-0.8,4.3
Cc1cccc2nc(COc3ccc4ccccc4c3Br)cn12,0.3,.,.,6.0*,10.1
O=C(CCc1ccccc1)N[C@H]1C(=O)CCC[C@]12C(=O)N(Cc1ccccc1)c1ccccc12,-1.5,.,.,-0.9,-2.5
CSc1nc(N)nc2c1ncn2CC(=O)NCc1ccccc1,0.9*,.,.,0.5,-2.3
CC(C)(C)OC(=O)N1CCC(N[C@@H](Cc2c[nH]c3ccccc23)C(=O)NCCc2c[nH]c3ccccc23)(C(=O)NC2CCCCC2)CC1,-1.0,.,.,3.6,0.2
Cc1nc2ccc(NC(=O)c3cc(F)cc(F)c3)cc2c(=O)[nH]1,-1.3,.,.,0.9,-1.1
CCn1c(SCC(=O)N2CCCCCC2)nc2c([nH]c3ccccc32)c1=O,-0.1,.,.,5.3,0.6
O=[N+]([O-])c1ccccc1S(=O)(=O)Oc1ccc(/C=N/n2cnnc2)cc1,1.2*,-2.8,0.91,3.0,7.7
COC(=O)c1cc(C(=O)Nc2nc3ccccc3[nH]2)cc([N+](=O)[O-])c1,-0.8,.,.,0.8,5.4
CCCCCCSc1nsc(NC(C)=O)n1,-0.4,25.9,2.61,-0.2,6.2
Cc1ccc(-c2nnc(-c3ccc4c(c3)OCO4)o2)cc1,-0.4,129.6,1.11,1.1,8.4
COC(=O)[C@]12CCCCC=C1N(Cc1ccc(OC)cc1)C(=O)[C@@H]2CC(=O)NCc1cccs1,-1.1,.,.,-0.7,-3.8
